Screens from PubChem BioAssay.
IMPase cell inh: cell-permeable inhibitors of inositol monophosphatase (IMPase); CHO-M1 cells, IP1 accumulation, HTRF TR-FRET ratio; 120,000 tested, under 10 active; inhibition (IP1 accumulation), % at 46.1 µM; P97697; active = well fitted curve in the direction sought with a large enough effect in the signal ratio, not every such curve was filed as active; inconclusive = small, poorly fitted or top-dose-only effect, or a change in a side signal; inactive = no such curve, though single readings can be large or run the other way; the % refers to the signal ratio;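 also: cells stimulated with carbachol in lithium chloride buffer; plate controls were DMSO basal wells for no effect and reference inhibitor wells for full effect; higher means more IMPase inhibition seen as more IP1 and lower FRET ratio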
Target sequence (P97697 whole entry, looked up): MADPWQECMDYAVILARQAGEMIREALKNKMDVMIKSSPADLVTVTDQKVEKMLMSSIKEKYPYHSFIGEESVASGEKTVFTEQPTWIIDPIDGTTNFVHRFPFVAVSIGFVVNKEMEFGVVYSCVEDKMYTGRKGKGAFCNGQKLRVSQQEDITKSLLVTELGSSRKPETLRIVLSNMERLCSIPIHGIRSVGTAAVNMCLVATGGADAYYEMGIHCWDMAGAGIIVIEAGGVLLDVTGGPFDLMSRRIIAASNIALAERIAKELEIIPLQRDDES
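Measured: the HTRF emission ratio (665/620 nm) plus the 620 nm donor channel, each fitted to the Hill equation to give AC50. Cells were CHO-M1 given compounds up to 46 uM and a 30 min carbachol stimulation at 37C.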
IMPase Li inh: cell-permeable IMPase inhibitors with lithium potentiation. CHO-M1 cells, IP1 TR-FRET (IP-One), carbachol + lithium. Potency, µM (doses to about 59.4 µM), inactives show at the highest dose activity, negative = IMPase inhibition, most hits filed as inhibitors. 0.35% of 210,000 active; active = well fitted inhibition curve with a large enough effect; inconclusive = small, poorly fitted or top-dose-only effect; inactive = no such curve, though single readings can be large or run the other way;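 also: IP1 builds up when IMPase is blocked and the TR-FRET signal falls; potency is read from the fitted curve at half-maximal effect; plate controls were basal vehicle for no effect and high inhibitor control for full effect; nearly all actives have a fitted effect of over 50% in size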
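Lithium-sensitised IP1 accumulation assay; M1-expressing CHO cells treated 30 min at 37C with compound. Competitive antibody detection by time-resolved FRET followed a 10 min room-temperature lysis step.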
HPGD block: HPGD (human) dehydrogenase inhibition; AID 894; Potency, µM, inactives show top-dose activity change, negative = inhibition, hits mostly inhibitors; 4.3% of 150,000 active; purified HPGD, NADH fluorescence kinetic, PGE2 substrate; P15428; also: potency is read from the fitted curve at half-maximal effect
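20 nM HPGD preincubated 15 min at room temperature with compound in 50 mM Tris-HCl pH 8, 0.01% Tween 20. Started with 1 mM NAD+ and 30 uM prostaglandin E2; NADH fluorescence (360/450 nm) read 5 times over 30-s intervals, last minus first.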
PNC assembly inh: perinucleolar compartment assembly inhibition. 3.1% of 140,000 active. PC3M PTB-GFP, PNC prevalence imaging, 16 h; hits give low values. activity change (PNC), negative = inhibition, % at 10 µM;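 active = readout at or below -70, meaning at least 70% loss of cells showing the perinucleolar compartment, a nuclear body marking cancer cells; inconclusive = readout between -30 and a set limit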;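 also: plate controls were DMSO wells for no effect and camptothecin positive control wells for full effect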
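Compounds are pinned in duplicate onto adhered PC3M cells stably expressing GFP-tagged PTB and incubated 16 h at 37 C. Cells are then fixed, nuclei stained with Hoechst, and PNC-positive cells counted.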
ALDH1A1 inh: ALDH1A1 (human) enzyme inhibition | Purified ALDH1A1, NADH fluorescence, propionaldehyde substrate | Potency, µM (highest dose often 75.3 µM), inactives show at the highest dose activity, negative = inhibition, most hits filed as inhibitors | 7.3% of 220,000 active;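 also: potency is read from the fitted curve at half-maximal effect; plate controls were no enzyme wells and a reference inhibitor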
Target sequence (P00352 whole entry, looked up): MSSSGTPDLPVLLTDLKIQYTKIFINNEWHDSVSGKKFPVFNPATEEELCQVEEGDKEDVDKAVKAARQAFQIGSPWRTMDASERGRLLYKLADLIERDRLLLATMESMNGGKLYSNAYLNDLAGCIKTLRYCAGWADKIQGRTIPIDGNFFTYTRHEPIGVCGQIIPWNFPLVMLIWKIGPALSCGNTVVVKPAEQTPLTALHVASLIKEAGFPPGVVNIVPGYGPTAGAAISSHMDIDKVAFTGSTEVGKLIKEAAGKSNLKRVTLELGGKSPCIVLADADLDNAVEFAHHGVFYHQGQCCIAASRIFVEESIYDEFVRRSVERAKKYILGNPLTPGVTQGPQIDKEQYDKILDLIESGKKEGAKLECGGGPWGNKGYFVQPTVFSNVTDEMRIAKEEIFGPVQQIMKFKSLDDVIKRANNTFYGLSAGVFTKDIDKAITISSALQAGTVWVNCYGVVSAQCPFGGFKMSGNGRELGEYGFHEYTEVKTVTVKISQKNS
Active calls of the source: *; i = inactive; ? = inconclusive; . = no result shown; [ ] = dose if it differs, or a comment. This is a sample that favours compounds with a hit; in the whole collection about 11% have one here. Unless noted, calls follow the shape of the dose curve; as a rule, active = well fitted inhibition curve with a large enough effect (not every such curve was filed as active); inconclusive = small, poorly fitted or top-dose-only effect, or another doubt; inactive = no such curve, though single readings can be large or run the other way. Unless noted, % is scaled to controls: 0 for no effect and ±100 for the full control effect.

SMILES | IMPase cell inh | IMPase Li inh | HPGD block | PNC assembly inh | ALDH1A1 inh
O=C(NCCc1ccccc1)C(=O)NCC1CCNCC1 | . | 5% | . | . | 1%
COc1cc(NC(=O)CSc2nc3[nH]ncc3c(=O)n2-c2ccccc2C)cc(OC)c1OC | . | 5% | -8% | ? | ?
COc1ccc(-n2c(Cc3cccn3C)nnc2SCC(=O)Nc2ccc(F)cc2)cc1 | -1 | 0% | -11% | 14 | -3%
COCCn1c(SCC(=O)c2ccccc2)nc2ccccc2c1=O | . | 32% | . | . | 18µM*
COC(=O)c1ccc(-c2ccc(/C=N/N3C(=O)C4C5C=CC(CC5)C4C3=O)o2)cc1 (stereo not given) | . | 21% | . | . | i
CCCCCCCCCCCCCCC/C=C/[C@@H](O)[C@H](NC(=O)CCCCCCCCCCCCC)OC (tested in a mixture with another compound) | . | -9% | -8% | . | ?
COc1cc(C(O)CO)ccc1OS(=O)(=O)O (stereo not given) | . | 38% | -5% | . | 2%
CCN(CC)S(=O)(=O)c1ccc(Cl)c(C(=O)Oc2cccc(-c3cnc4ccccc4n3)c2)c1 | -4 | -27%[38.3 µM] | -4% | -6 | 5%
Cc1cccnc1NC(=O)c1ccccc1NC(=O)C(C)(C)C | 4 | 4% | -14% | 188 | -8%
CCOc1ccc(C(C)=O)cc1COC(=O)c1cccnc1SC | . | 6% | . | . | 25µM*
COc1ccccc1CNC(=O)CCn1c(=O)[nH]c2ccsc2c1=O | 11 | 5% | -6% | -100* | 9%
COC(=O)c1c(NC(=O)C2CCCO2)sc2c1CCC2 (stereo not given) | 0 | 26%[38.3 µM] | -24% | ? | 14µM*
N#Cc1c(N)n[nH]c1CCCN | 1 | 17%[38.3 µM] | -8% | -22 | -3%
Cc1ccccc1CNc1ncnc2c1ncn2[C@@H]1O[C@@H](CO)[C@H](O)[C@@H]1O | 10 | . | . | . | .
CC1Cc2ccccc2N1C(=S)NC(=O)C1(C)CC1(Cl)Cl (stereo not given) | . | ? | . | . | 4%
CCCC[C@@H]1C[C@H]1C(NC(=O)Cc1ccccc1)c1ccc(-c2ccccc2)cc1 (stereo not given in full) | . | 22% | -12% | . | 1%
Nc1cc(-c2ccco2)no1 | -3 | -10%[38.3 µM] | -15% | -10 | 4.5µM*
Nn1cnnc1SCC(=O)Nc1ccc(C2CCCCC2)cc1 | -6 | -6%[38.3 µM] | -23% | 18 | 11µM*
Cc1c(-c2ccccc2)sc(N)c1C(=O)N1CCOCC1 | 7 | -7%[38.3 µM] | 8.9µM* | ? | 13µM*
CN1CCc2c(cc(O)c(O)c2Cl)[C@H](c2cccc(Cl)c2)C1 | 13 | . | . | . | .
COc1ccc(C2C3=C(CCCC3=O)Nc3nc(C(F)(F)F)nn32)c(OC)c1OC (stereo not given) | 6 | 6%[38.3 µM] | -12% | -88* | -1%
N#C/C(=C/c1ccc(F)cc1)C(N)=S | . | -12% | . | . | 25µM*
CCCN1Cc2cccc(C(=O)NC(CC(=O)OCC)c3ccc(OC(C)C)cc3)c2C1=O (stereo not given) | . | 0% | . | . | ?
COCCCn1nnnc1SCC(=O)Nc1ccc2c(c1)OCCO2 | . | 1% | . | . | 13µM*
Cc1cc(C)c2cc(CN(CCO)C(c3nnnn3Cc3ccc(F)cc3)C(C)C)c(=O)[nH]c2c1 (stereo not given) | 11 | 6%[38.3 µM] | 1% | -30 | 13µM*
SMILES | IMPase cell inh | IMPase Li inh | HPGD block | PNC assembly inh | ALDH1A1 inh
COc1ccc(-n2c(C)c(C(C)=O)c3cc(O)ccc32)cc1 | 2 | -6% | 4µM* | ? | -9%
COC(=O)Cc1[nH]nc2c1C1(C(=O)N(Cc3ccccc3)c3ccccc31)C(C#N)=C(N)O2 (stereo not given) | 3 | -2%[38.3 µM] | -1% | 55 | 20µM*
NS(=O)(=O)c1ccc(Cc2ncc(C(F)(F)F)cc2Cl)s1 | 2 | 20%[38.3 µM] | -4% | 11 | 0%
COc1ccc(COC(=O)c2ccc(N3CCCC3=O)cc2)cc1F | -5 | 6%[38.3 µM] | 14µM* | -23 | -7%
CC/C(C)=N/NC(=O)c1[nH]c2ccc(C)cc2c1-c1ccccc1 | . | 19% | . | . | ?
Cn1c(=O)c2c(nc(NCc3ccc4c(c3)OCO4)n2Cc2ccccc2Cl)n(C)c1=O | 5 | 31%[38.3 µM] | -14% | 52 | ?
CC(C)c1cccc2c([Si](C)(C)C)c3c(nc12)-c1cccc(=O)n1C3 | . | -8% | ? | . | ?
COc1cc(OC)cc(C(=O)NCC2CCCO2)c1 (stereo not given) | 9 | 6%[38.3 µM] | 25µM* | -4 | -2%
Nc1cccn2c(-c3ccc(Cl)cc3)cnc12 | . | 3% | . | . | 28µM*
O=C(O)c1ccc(S(=O)(=O)c2ccc(Sc3ccc(C(=O)O)c(C(=O)O)c3)cc2)cc1 | . | -6% | . | . | -2%
CC(C)(C)Cc1nnc(NC(=O)Cc2ccc([N+](=O)[O-])cc2)s1 | -5 | -1% | 14µM* | -13 | 11µM*
COc1cc2[nH]c(=S)n(Cc3cccs3)c(=O)c2cc1OC | . | 0% | . | . | 1.1µM*
Nc1nc(Sc2ccc([N+](=O)[O-])c3nonc23)c2[nH]cnc2n1 | . | 16% | 1.3µM* | . | 2µM*
O=C(NC(NC(=S)Nc1cc(Cl)ccc1Cl)C(Cl)(Cl)Cl)c1ccco1 (stereo not given) | 6 | 9%[38.3 µM] | -22% | 26 | 8.9µM*
C/C(=N\NC(=O)COc1ccc(C)cc1[N+](=O)[O-])c1cccs1 | . | 0% | . | . | 14µM*
Cc1cc(-c2nnnn2-c2ccc(F)cc2)no1 | . | . | . | . | 1%
O=C(Nc1ccc2c(c1)OCO2)c1ccccc1SCC(=O)N1CCCC1 | 0 | -14%[38.3 µM] | 28µM* | 17 | 1.3µM*
S=c1[nH]ncn1NCc1ccc(Cl)cc1Cl | . | 9% | . | . | 1.4µM*
COc1ccc(-c2nc(NC(C)=O)sc2-c2ccc(OC)cc2)cc1 | . | -1% | . | . | 3.2µM*
CCOC(=O)CNC1CC(=O)N(c2cccc(Cl)c2)C1=O (stereo not given) | 1 | 3%[38.3 µM] | 0% | 1 | 18µM*
CSCCC(NC(=O)c1ccc(C)o1)C(=O)O (stereo not given) | 0 | -3%[38.3 µM] | -11% | 9 | 16µM*
O=C(NCCCCCNC(=O)c1ccco1)c1ccco1 | 3 | 25%[38.3 µM] | -14% | 30 | 28µM*
CN(/C=C1/C(=O)CNC1=O)CCO | . | -7% | . | . | -15%
C=CCn1cc(/C=N/NC(=O)COc2cccc3cccnc23)c2ccccc21 | 5 | 1% | -10% | -12 | 18µM*
CN(C)c1ncc2nc(-c3ccc(F)cc3)c(=O)n(Cc3cccs3)c2n1 | . | -3% | . | . | ?
O=C(c1cn(-c2ccccc2)nc1-c1ccccc1)N1CCOCC1 | 5 | -14%[38.3 µM] | -5% | -24 | ?
CCOc1ccc(/C=N/Nc2ccccn2)cc1OC | . | -1% | . | . | 5%
